Activity calls are given as the source filed them. Rule for the calls: active = hit-call score of the fitted dose curve at least 0.9, where 1 is the maximum; inactive = score below 0.9.

As usually defined, the AC50 is the concentration at which the activity in the assay is half-maximal.

The nature of this assay: ATG_Sox_CIS: Attagene CIS-FACTORIAL HepG2 Assay for human SRY-box transcription factor (SOX) (AID 2282960). As to conditions: HepG2 Attagene cis-factorial SOX reporter, mRNA; actives raise or lower the signal. Here is the method: ATG_CIS is a cell-based, multiplexed-readout assay that uses HepG2, a human liver cell line, with measurements taken at 24 hours after chemical dosing in a 24-well plate.ATG_Sox_CIS is one of 52 assay component(s) measured or calculated from the ATG_CIS assay. It is designed to make measurements of mRNA induction, a form of inducible reporter, as detected with fluorescence intensity signals by Reverse transcription polymerase chain reaction (RT-PCR) and Capillary electrophoresis technology.Data from the assay component ATG_Sox_CIS was analyzed into 1 assay endpoint. This assay endpoint, ATG_Sox_CIS, was analyzed with bidirectional fitting relative to DMSO as the negative control and baseline of activity. Using a type of inducible reporter, measures of mRNA for gain or loss-of-signal activity can be used to understand the reporter gene at the transcription factor-level as they relate to the gene SOX1. Furthermore, this assay endpoint can be referred to as a primary readout, because this assay has produced multiple assay endpoints where this one serves a reporter gene function. To generalize the intended target to other relatable targets, this assay endpoint is annotated to the dna binding intended target family, where the subfamily is HMG box protein.
Human liver HepG2 cells are transiently transfected with multiple reporter transcription units (MRTUs) in 6-well plates using FuGene 6 reagent (Roche; 3 ml FuGene/1 mg DNA). The MRTU constructs are regulated by a cis-regulating element (promoter). […] A major difference between the CIS and TRANS system is that in CIS activities of endogenous TFs are measured, whereas the TRANS assay evaluates changes in activities of exogenous, chimeric NR-Gal4 proteins. […] At the end of 24 hour incubation, total RNA was isolated using TriZol reagent (Invitrogen). The isolated RNA is then reverse-transcribed using oligo(dT) primer and Mo-MLV reverse transcriptase (Invitrogen) with DNAse I (Ambion) treatment for 30 min. The one-tenth of the produced cDNA was amplified by PCR using Taq DNA polymerase (Invitrogen) and two reporter sequence-specific primers. The PCR products were fluorescently labeled by primer extension with 6-arboxyfluorescein (6-FAM) 5'-labeled reporter sequence-specific primer (2 min at 95 C, 20 s at 68 C and 10 min at 72 C) and these products were digested with 5U of HpaI (New England Biolabs) for 2h at 37 C. The fragments were purified using Qiaquick PCR columns (Qiagen), analyzed on an ABI 3130xL genetic analyzer (Applied Biosystems) with peak positions identified by using a set of X-rhodamine (ROX)-labeled MapMarker1000 molecular weight standards (BioVentures). The raw capillary electrophoresis data was processed using Attagraph software (Attagene).
On to `O=NN1CCOCC1`, for which the result was inactive. In the case of `CCCCC(CC)C(=O)Cl` (stereo not given), the call was inactive. Regarding `CS(=O)(=O)c1ccc(C(=O)C2C(=O)CCCC2=O)c(Cl)c1COCC(F)(F)F`, the call was inactive. Regarding `[F][Sn]([c]1ccccc1)([c]1ccccc1)[c]1ccccc1`, the AC50 is 328 nM (active). Regarding `CCC(C)(C#N)N=NC(C)(C#N)CC` (stereo not given), the result was inactive. As to `O=C(O)COc1ccc(Cl)cc1`, the compound was classed as inactive. Turning to `CC(C)(c1ccccc1)c1cc(-n2nc3ccccc3n2)c(O)c(C(C)(C)c2ccccc2)c1`, the call was inactive.

Regarding `CCN(CC)C(=O)C(Cl)=C(C)OP(=O)(OC)OC`, the compound was called inactive. Consider `CC(C)N(C(=O)CCl)c1ccccc1`, for which the AC50 is 48200 nM (active).

As for `Oc1ccc(Cc2ccc(O)cc2)cc1`, the outcome was inactive. Consider `CC1(C)[C@H](/C=C2\CCSC2=O)[C@@H]1C(=O)OCc1coc(Cc2ccccc2)c1`, for which the result was inactive. For `O=[N+]([O-])c1cc([As](=O)(O)O)ccc1O`, the result was inactive. Same read-out and setting: the result for `CCCCOP(=O)(CCCC)OCCCC` reads “inactive”. On to `O=S1(=O)OC(c2cc(Br)c(O)c(Br)c2)(c2cc(Br)c(O)c(Br)c2)c2ccccc21`, for which the outcome was inactive. In the case of `C1CN2CCN1CC2`, the call was inactive. Same read-out and setting: with `ClCCN1CCOCC1` the entry was “inactive”. On the same count and under the same terms, with `Cc1ccccc1OP(=O)(Oc1ccccc1)Oc1ccccc1` the entry was “inactive”; with `O=C(O)c1cc(I)cc(I)c1I`, “inactive”.

Turning to `CC1(C)[C@H](C(=O)O[C@H](C#N)c2cccc(Oc3ccccc3)c2)[C@@H]1/C=C(\Cl)C(F)(F)F`, the outcome was inactive. As to `O=[N+]([O-])c1ccc(Nc2ccccc2)cc1`, the compound was called inactive.

With `O=S1OC[C@@H]2[C@H](CO1)[C@]1(Cl)C(Cl)=C(Cl)[C@@]2(Cl)C1(Cl)Cl` (stereo not given in full), the outcome was inactive. For `CNC(=O)O/N=C/C(C)(C)S(C)(=O)=O`, the compound was called inactive.

Regarding `CC(C)(C#N)N=NC(C)(C)C#N`, the outcome was inactive. In the case of `O=CCCl`, the outcome was inactive. Still for that read-out and setting: with `CN(N=O)c1ccc([N+](=O)[O-])cc1` the entry was “inactive”; with `CCC[N+](CCC)(CCC)CCC`, “inactive”; with `BrCc1ccc(Br)cc1`, “inactive”. For the compound `CCCCCCCCCCCCCl`, the compound was classed as inactive. As for `COc1ccc(N)cc1`, the compound was classed as inactive. For `CC(C)(C1CCC(O)CC1)C1CCC(O)CC1` (stereo not given), the outcome was inactive.

As to `CCCCN(CCCCO)N=O`, the result was inactive. As to `CCN(N=O)C(N)=O`, the compound was classed as inactive. Take `Cc1cc(C(F)(C(F)(F)F)C(F)(F)F)ccc1NC(=O)c1cccc(I)c1C(=O)NC(C)(C)CS(C)(=O)=O`: the compound was classed as inactive.

Consider `CCOP(=S)(OCC)Oc1ccc(Cl)cc1Cl`, for which the result was inactive. On to `[Cl][Sn]([c]1ccccc1)([c]1ccccc1)[c]1ccccc1`, for which the AC50 is 217 nM (active).

As for `Cc1ccc(OP(=O)(Oc2ccc(C)cc2C)Oc2ccc(C)cc2C)c(C)c1`, the outcome was inactive. For `COC(F)(C(F)(F)C(F)(F)F)C(F)(C(F)(F)F)C(F)(F)F` (stereo not given), the compound was called inactive. As for `NC(=O)c1ccc(N)nc1`, the outcome was inactive. Turning to `O=C1C=CC(=O)c2ccccc21`, the result was inactive. Turning to `Cc1cccc(N=Nc2ccc(N(C)C)cc2)c1`, the outcome was inactive.

Values taken from PubChem BioAssay (EPA / NIEHS).
